CD11b adhes inh: inhibitors of human CD11b/CD18 binding to fibrinogen. P05107+P11215. inhibition, % at 10 µM. K562 CD11b/CD18 adhesion to fibrinogen, ATPlite luminescence; Mn2+ added to activate the integrin. 93,000 compounds, 0.54% hits;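 active = primary inhibition of 50% or more at 10 µM, then 40% or more on retest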
CD11b adhes enh: CD11b/CD18-fibrinogen binding enhancement; P05107+P11215; K562 CD11b/CD18 adhesion to fibrinogen, ATPlite luminescence; activation, % at 10 µM; 93,000 compounds, 0.07% hits; AID 1499;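 active = 10 µM primary screen giving 50% or more activity, confirmed by 40% or more on retest at that dose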
ERa coact inh: ER-alpha (human) coactivator binding inhibition; P03372; TR-FRET ER-alpha LBD / SRC-1 peptide, estradiol-bound; inhibition, % at 25.6 µM; 86,000 compounds, 1.7% hits; in the data active = inhibition above about 50%
ERa SRC1 pot: ER-alpha (human) coactivator binding potentiation; P03372; AID 639; TR-FRET ERalpha-LBD/SRC-Cy5 coactivator binding, 2 h; 100 = basal binding, no effect; coactivator binding (% of control), % at 25.6 µM; 86,000 compounds, 1.3% hits; in the data active = activity above about 200%;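 note: binding measured in presence of low estradiol as agonist stimulus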
ERb coact inh: ER-beta (human) coactivator binding inhibition; Q92731; TR-FRET ER-beta LBD / SRC1-Cy5 peptide binding; receptor agonist-loaded with 1 µM estradiol; inhibition, % at 25.6 µM; 86,000 compounds, 1.3% hits; AID 633;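 active = compounds whose percent inhibition of the receptor-coactivator binding signal exceeds about 50% in the single-dose screen, limit read from the data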
Target sequence (Q92731 whole entry, looked up, the tested form may be a part): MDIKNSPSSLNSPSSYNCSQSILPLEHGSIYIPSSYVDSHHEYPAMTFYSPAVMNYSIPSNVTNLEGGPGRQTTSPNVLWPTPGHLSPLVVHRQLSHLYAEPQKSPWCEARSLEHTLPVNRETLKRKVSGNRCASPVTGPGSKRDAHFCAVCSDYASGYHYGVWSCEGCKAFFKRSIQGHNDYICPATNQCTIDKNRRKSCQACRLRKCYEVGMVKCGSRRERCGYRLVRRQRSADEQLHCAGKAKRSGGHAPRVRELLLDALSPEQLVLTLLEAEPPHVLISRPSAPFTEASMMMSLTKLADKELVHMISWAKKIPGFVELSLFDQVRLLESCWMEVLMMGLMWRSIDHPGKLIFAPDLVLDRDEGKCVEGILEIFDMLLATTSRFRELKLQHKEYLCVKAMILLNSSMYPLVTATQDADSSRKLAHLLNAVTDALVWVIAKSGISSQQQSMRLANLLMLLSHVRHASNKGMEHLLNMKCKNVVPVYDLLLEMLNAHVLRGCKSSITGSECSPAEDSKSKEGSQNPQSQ
Each line names hits and unclear results; the compound was inactive in the other large screens; [ ] = remark or other dose. The list is not random: actives were taken first. Their share in the collection is about 3.1%.

c1cncc(-c2nn[nH]n2)c1	ERb coact inh 63[fluorescence artefact?]
Cc1ccc(-c2nnc3ccc(SCC(=O)N4CCCc5ccccc54)nn23)cc1	none (no result: ERa coact inh, ERa SRC1 pot, ERb coact inh)
COc1ccc(CNC(=O)C(CCSC)NC(=O)c2ccco2)cc1 (centres undefined)	none (no result: ERa coact inh, ERa SRC1 pot, ERb coact inh)
Cc1ccc(NC(=O)CSCC(=O)N2c3ccccc3CCc3ccccc32)cc1	none (no result: ERa coact inh, ERa SRC1 pot, ERb coact inh)
Cc1ccc(S(=O)(=O)CC2CSc3nc4ccccc4n32)cc1 (centres undefined)	CD11b adhes inh 92.8 (no result: ERa coact inh, ERa SRC1 pot, ERb coact inh)
CC(C)(C)c1cc(C(c2cccnc2)N2CCN(CCO)CC2)cc(C(C)(C)C)c1O (centres undefined)	CD11b adhes inh 52
O=C(O)CCC(=O)Nc1ccc(-c2nnc(-c3ccco3)o2)cc1	none
Cc1oc2c(c1C(=O)c1ccccc1)C(=O)C(=O)c1ccccc1-2	none (no result: CD11b adhes inh, CD11b adhes enh)
CCc1cc2cc3c(cc2nc1SCC(=O)Nc1cc(C)on1)OCO3	none
O=C1C(O)CC2c3ccccc3CC3(CCCC3)N12 (centres undefined)	ERa SRC1 pot 235
O=C1C(=O)c2c(C(=O)c3ccccc3)coc2-c2ccccc21	CD11b adhes inh 59.0
O=C(CSc1ncnc2c1nnn2Cc1ccccc1F)N1CCN(c2ccccc2)CC1	none (no result: CD11b adhes inh, CD11b adhes enh)
COc1ccc(S(=O)(=O)N2C3CCC2CC(NC(=O)NC2CCCCC2)C3)cc1 (centres undefined)	none
CCOc1cccc(-c2nnc3sc(-c4cc(OC)c(OC)c(OC)c4)nn23)c1	ERa coact inh 73
CCOc1ccc(C)cc1S(=O)(=O)Nc1ccc(Cl)cn1	none
Oc1ccc(Cl)cc1-c1cc(C(F)(F)C(F)F)nc(-c2ccccc2)n1	CD11b adhes inh 59
CCOP(=O)(O)c1ccccc1OCCCCCOc1ccccc1P(=O)(O)OCC	none (no result: CD11b adhes inh, CD11b adhes enh)
CC(=O)N(C)c1ccc(OCC(O)Cn2c3ccc(Cl)cc3c3cc(Cl)ccc32)cc1 (centres undefined)	none (no result: ERa coact inh, ERa SRC1 pot, ERb coact inh)
CCOc1ccccc1NC(C)C(=O)Nc1cc(C(F)(F)F)ccc1N1CCOCC1 (centres undefined)	none (no result: ERa coact inh, ERa SRC1 pot, ERb coact inh)
CCOc1ccc(NC(=O)CCCOc2cc(=O)n(C)c3ccccc23)cc1	none
Cc1nn(-c2cccc(Cl)c2)c2nc(C(F)(F)F)[nH]c(=O)c12	CD11b adhes inh 102 (no result: ERa coact inh, ERa SRC1 pot, ERb coact inh)
COc1ccccc1N1CSC2=C(C#N)C(c3ccc(SC)cc3)CC(=O)N2C1 (centres undefined)	ERa coact inh 64[fluorescence artefact?], ERb coact inh 61[fluorescence artefact?]
CCS(=O)(=O)N1CCC(C(=O)NCCCN2CCC(Cc3ccccc3)CC2)CC1	none
CCn1c(SCC(=O)Nc2ccc3c(c2)c2ccccc2n3CC)nnc1-c1cnccn1	ERa coact inh 74
CN(C)c1cc[n+](Cc2c(Cl)cccc2Cl)cc1	none (no result: CD11b adhes inh, CD11b adhes enh)
CCOC(=O)C(C(=O)Nc1cccc(C)c1)C1CCCCC1 (centres undefined)	none
Cc1ccc(-c2nnc3ccc(SCC(=O)N4CCc5ccccc54)nn23)cc1	ERa SRC1 pot 238[fluorescence artefact?]
COc1cc(-c2nn3c(-c4ccccc4)nnc3s2)cc(OC)c1OC	none
CC1(C)Cc2nc3sc4c(N(CCO)CCO)ncnc4c3cc2CO1	none (no result: ERa coact inh, ERa SRC1 pot, ERb coact inh)
O=C(CCC1N=C2c3ccccc3N=C(SCc3cccc(Cl)c3)N2C1=O)NCc1ccco1 (centres undefined)	ERa SRC1 pot 257[fluorescence artefact?]
O=C(CCn1cnc2ccccc2c1=O)Nc1nc(-c2ccc(Br)cc2)cs1	none (no result: ERa coact inh, ERa SRC1 pot, ERb coact inh)
OC(c1ccccc1)(c1ccc(F)cc1)C(c1ccccc1)N1CCOCC1 (centres undefined)	none (no result: CD11b adhes inh, CD11b adhes enh)
CSc1ccccc1NC(=O)c1cnccn1	ERa coact inh 56[fluorescence artefact?]
CCn1nc(C)c(NC(=O)/C=C/c2ccc(OC)c(COc3ccc(Cl)cc3Br)c2)c1C	ERa coact inh 95.1[fluorescence artefact?], ERa SRC1 pot 310.6[fluorescence artefact?], ERb coact inh 51.6[fluorescence artefact?] (no result: CD11b adhes inh, CD11b adhes enh)
COc1ccc(C(=O)Cn2c(C(=O)/C=C/c3ccccc3)nc3ccccc32)cc1	none (no result: ERa coact inh, ERa SRC1 pot, ERb coact inh)
C=C(C)CNC(=S)Nc1sc2c(c1C(=O)OCC)CC(C)(C)OC2	none (no result: ERa coact inh, ERa SRC1 pot, ERb coact inh)
O=C(NNC1=C(C(=O)C(F)(F)F)CCC1)c1ccc(Cl)cc1	CD11b adhes inh 96
COc1ccc2c(-c3ccccc3)cc3nnnn3c2c1	ERa SRC1 pot 206
CCOc1ccc2c(c1)-c1c(ssc1=S)C(C)(C)N2	none (no result: ERa coact inh, ERa SRC1 pot, ERb coact inh)
COc1ccc(-c2nnc(Nc3nc4c(OC)cccc4s3)o2)c(OC)c1	none (no result: CD11b adhes inh, CD11b adhes enh)
O=C(CSc1oc(-c2ccco2)nc1S(=O)(=O)c1ccc(Cl)cc1)NCC1CCCO1 (centres undefined)	ERa coact inh 54[fluorescence artefact?]
CCOC(=O)CSc1nc2ccccc2n1C(=O)OCC	none
O=C(Nc1c(-c2ccccc2)nc2sccn12)c1ccccc1	ERa coact inh 72[fluorescence artefact?], ERb coact inh 71[fluorescence artefact?]
CCC(C)n1cnc2c(c1=O)c1nc3ccccc3nc1n2Cc1ccc2c(c1)OCO2 (centres undefined)	none
COc1ccc(CNc2oc(COc3ccccc3Cl)nc2C#N)cc1	ERa SRC1 pot 228[fluorescence artefact?]
COc1cccc(/C=N\NC(=O)c2sc(N)nc2C)c1OC	none (no result: ERa coact inh, ERa SRC1 pot, ERb coact inh)
Cc1nc(Nc2nc(CSc3ccc(Cl)cc3)cc(=O)[nH]2)nc2ccccc12	none (no result: ERa coact inh, ERa SRC1 pot, ERb coact inh)
Cc1ccc(C2CC(=O)N3CN(c4ccc(Br)cc4)CSC3=C2C#N)o1 (centres undefined)	none
CCC(=O)Nc1nnc(SCC(=O)c2ccc3c(c2)Cc2ccccc2-3)s1	none (no result: ERa coact inh, ERa SRC1 pot, ERb coact inh)
Cc1ccc(-c2cc(C(=O)Nc3nn[nH]n3)c3ccccc3n2)cc1	none (no result: ERa coact inh, ERa SRC1 pot, ERb coact inh)
Cc1cc(C)n(-c2nc3c(c(=O)n(Cc4ccc(Cl)c(Cl)c4)c(=O)n3C)n2C)n1	ERa coact inh 60.4[fluorescence artefact?] (no result: CD11b adhes inh, CD11b adhes enh)
O=C(CCc1ccc(S(=O)(=O)N2CCOCC2)cc1)Nc1nc(COc2ccccc2)cs1	CD11b adhes inh 87 (no result: ERa coact inh, ERa SRC1 pot, ERb coact inh)
Clc1cccc(-c2nnc3sc(-c4ccccc4)nn23)c1	none (no result: CD11b adhes inh, CD11b adhes enh)
CCCn1c(=O)c2ccccc2n2c(SCN3C(=O)c4ccccc4C3=O)nnc12	ERb coact inh 96[fluorescence artefact?]
COc1ccc(-c2nnc3sc(-c4ccccc4OC)nn23)cc1	ERa SRC1 pot 234
CC1=C(C(=O)OCC(C)C)C(c2cccs2)NC(=S)N1 (centres undefined)	none (no result: ERa coact inh, ERa SRC1 pot, ERb coact inh)
Cc1ccc2nc(-c3ccccc3)cn2c1	CD11b adhes inh 69
Cc1ccc(CN2CCN(/N=C/c3cc(Br)cc(Br)c3O)CC2)c(C)c1	none (no result: ERa coact inh, ERa SRC1 pot, ERb coact inh)
CCCc1cc(=O)oc2cc(OCC(=O)OC)cc(OCC(=O)OC)c12	ERa SRC1 pot 622[fluorescence artefact?]
O=C(NCc1ccco1)c1c2c(nc3ccccc13)CCC2	ERa coact inh 93[fluorescence artefact?], ERb coact inh 92[fluorescence artefact?]
